Our source for the growth values is PubChem BioAssay (NCI).

About 83,000 compounds went through this panel and 20% of them were active in at least one assay; those are over-represented in the sample as a whole.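 Compound tested at a single concentration for 48 hours in 96-well plates; a percent growth value below 10 was scored as active.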 Active and inactive are the calls of the source.

The subject of this test is A498 renal. The test is described as follows: NCI-60 one-dose screen, 48 h (100 = growth as untreated, 0 = no growth, -100 = all killed). To be noted: 10 µM unless noted. How it is done: Growth inhibition of the A498 human tumor cell line is measured as a screen for anti-cancer activity. Cells are grown in 96 well plates and exposed to the test compound for 48 hours. Compounds are tested at a single concentration, which is 10^-5 M for most compounds. The reported endpoint is percent growth (GI% or GIPRCNT), where numbers from 0 - 100% represent growth inhibition, and numbers from -100% - 0 represent cell death. For example, a value of 40 represents 60% growth inhibition. A value of 0 means no net growth occurred over the course of the experiment. A value of -40 indicates 40% of cells at the beginning of the experiment died by the end of the experiment. A value of -100 means all cells are dead at the end of the experiment.
NCI-60 Human Tumor Cell Lines Screen was performed using the standard one-dose NCI protocol, which is described in more detail at https://dtp.cancer.gov/discovery_development/nci-60/default.htm.
Compounds with GIPRCNT values below 10 were considered active. Activity score was based on GIPRCNT using the following formula: […]
Score is 0 for GIPRCNT values of 100 or above, 50 for GIPRCNT values of 0, and 100 for GIPRCNT values of -100.
With `Cn1cc(-c2csc(-c3cn(CCO)c4ccc(F)cc34)n2)c2cccnc21`, the growth is 45.3% (inactive). As for `COc1cccc(/C=C2\CCc3ccccc3C2=O)c1`, the growth is 95.2% (inactive). In the case of `Cc1oc2ccc(O)c(CN3CCCCCC3)c2c1C(=O)Nc1ccc(C(F)(F)F)cc1` it was 50.5% (inactive); in that of `COC(=O)[C@H](C)NC(=O)[C@@H]1CCCN1C(=O)CNC(=O)[C@H](C)N`, 93.2% (inactive). In the case of `COc1ccc(/C(C)=C(\c2ccc(Cl)cc2)c2ccc(OCCCN(C)C)cc2)cc1` it was 93.4% (inactive).

On to `c1ccc(Cn2cc3c(c2)-c2nc(Nc4ccccc4)ncc2CC3)cc1`, for which the growth was 105% [100 µM] (inactive). With `COc1ccc(CNc2ccc3nc(CCC4CCCCC4)[nH]c3c2)cc1`, the growth is 53.2% (inactive).

Regarding `CSc1nc(N)c2c(n1)NC(c1ccccc1)C1CCc3ccccc3C1=N2` (stereo not given), the growth was 42.7% (inactive).

Regarding `N#C/C(=N\Nc1ccccc1)C(=O)Nc1cc(-c2ccccc2)nn1-c1ccccc1`, the growth was 1.62% (active). Turning to `CCN(CC)CCCNC(=O)c1c2c(n3ccccc13)C(=O)c1ncccc1C2=O`, the growth is -73% (active). In the case of `O=c1c(Cc2ccc(F)cc2)cc(-c2ccccc2)nn1C/C(=N/O)c1ccccc1` it was 9.7% (active); in that of `COc1cc2cc(Oc3ccc(NC(=O)Nc4ccc(Cl)c(Cl)c4)cc3)c(C)nc2cc1OCCN1CCCCC1`, 86.8% (inactive); in that of `N#C/C(=C\c1cccc2cnccc12)N1N=NC2C=CC=CC21` (stereo not given), 38.5% (inactive). For `Cc1c2ccncc2c(C)c2c1c1ccccc1n2CCCCCC(=O)O`, the growth was 52.8% (inactive). With `CC1=C(C(=O)c2ccccc2)C(c2ccc3c(c2)OCO3)NC(=S)N1` (stereo not given), the growth is -12.5% (active). Consider `COc1ccc(/C=C\c2cc(OC)c(OC)c(OC)c2)cc1OCC(=O)Nc1nc2ccccc2s1`, for which the growth is 25.1% (inactive). To `COc1ccc(-c2ccc(-c3ccc(C(=N)N)o3)o2)cc1` belongs 9.73% (active); to `O=C1c2cccnc2C(=O)c2c1c(C(=O)OCCCN1CCOCC1)c1ccccn21`, -20.2% (active); to `CN1CCN(Cn2nc(-c3cc(Cl)cc(Cl)c3Cl)oc2=S)CC1`, 95% (inactive). In the case of `COc1ccc(Nc2nc(Nc3cc(C)[nH]n3)c3cc(OC)c(OC)cc3n2)cc1` it was -98.7% [20 µM] (active). In the case of `COc1ccc(C2=C/C(=C\c3ccccc3O)C(=O)N2Cc2ccccc2)cc1` it was 98.3% (inactive).

Regarding `CNC(=O)c1cc(Oc2ccc3nc(NC(=O)c4cc(C(F)(F)F)cc(C(F)(F)F)c4)sc3c2)ccn1`, the growth was -11.4% (active). To `CC(=O)O[C@H]1CC[C@@]2(C)C(=CC[C@@H]3[C@@H]2CC[C@]2(C)C(Cl)=C(c4nc5ccc(Cl)cn5c4NC(C)(C)C)C[C@@H]32)C1` belongs 92.8% (inactive); to `Cc1ccc2c(c1)CC(O)CC1C(=O)N(CCO)CC(=O)N21` (stereo not given), 99.4% (inactive). In the case of `COC(=O)[C@@H](Cc1c[nH]c2ccccc12)NC(=O)[C@H](Cc1ccccc1)NCc1ccncc1` it was 100% (inactive). Consider `CCOC(=O)c1cc(C(=O)c2cc(OC)cc(OC)c2)n2ccccc12`, for which the growth was 28.8% (inactive).

Turning to `CC(C)(C#N)c1cc(C(=O)Nc2cc(Nc3ncccc3-c3ncnc4nc[nH]c34)ccc2F)cc(C(F)(F)F)c1`, the growth was -24.9% (active). For `COc1cccc(C(=O)Nc2cccc(NC(=O)c3ccccn3)c2)c1`, the growth is 93% (inactive).

In the case of `C/C=C(/C)C(=O)O[C@@H]1CC(C)(C)CC2C34OC(=O)[C@@]21CC[C@@]3(C)[C@]1(C)CCC2C(C)(C)C(=O)CC[C@]2(C)C1C[C@@H]4O` (stereo not given in full), the growth is 69.3% (inactive).

As to `Cc1ccc2c(n1)C[C@H](C(C)(C)O)CC[C@H]2C`, the growth is 98.1% (inactive). `C[C@H]1c2ccccc2CN1CCCOc1cc2c(cc1OCC1CC1)C1(CCCC1)C(N)=N2`: the growth is 32.5% (inactive). Turning to `FC(F)(F)c1cccc(-c2nnn(Cc3cc(-c4cccc(Cl)c4)no3)n2)c1`, the growth is 103% (inactive). Regarding `CCc1ccc(Cc2cnc(NC(=O)c3cc(C)oc3C)s2)cc1`, the growth was 8.18% (active). In the case of `Nc1cc(-c2ccc(Cl)cc2)nn1-c1nc(-c2ccc(Br)cc2)cs1` it was 91.7% (inactive); in that of `C=C(C)[C@@H]1CC[C@]2(C#N)CC[C@]3(C)[C@H](CC[C@@H]4[C@@]5(C)CCCNC(C)(C)[C@@H]5CC[C@]43C)[C@@H]12`, 82.4% (inactive). In the case of `Cc1cc([N+](=O)[O-])ccc1NC(=O)c1ccc2c(c1)nc(-c1ccccc1)n2C1CCCCC1` it was 122% (inactive); in that of `CC(C)(C)[C@H](OCc1cn([C@H]2C[C@@H](O)[C@@H](CO)O2)c(=O)[nH]c1=O)c1ccc(C#Cc2ccccc2)cc1[N+](=O)[O-]`, 95% (inactive); in that of `O=C(OCC(O)C(=O)NC12CC3CC(CC(C3)C1)C2)c1cccc(Br)c1` (stereo not given), 94.4% (inactive). `C(=N\Nc1nnc2n1N=C(c1ccccc1)CS2)/c1ccc(OCc2ccccc2)cc1`: the growth is 108% (inactive). `C=CCNc1nc(O)c(/C=C2\C=Nc3ncccc32)s1`: the growth was -34.5% (active).
